# Measurements as given in PubChem BioAssay AID1159580 (chemical genetic matrix, 2015).
# The whole screen tested about 5,500 compounds, of which about 2,000 (36%) were called active. About 18% were inconclusive and are not listed. No stated cut-off is given here; in the data, active means normalized growth mostly below about 0.91 (no sharp cut-off); inconclusive means no clear call, values can overlap the other calls; inactive means mostly above about 0.92. Some of the results follow.
# Test: chemical genetic growth profiling, strain panel (AID 1159580);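 further: tested at 20 µM; growth read once vehicle control cultures reached saturation at 30 °C; 1 = growth at the plate median or of vehicle wells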
# Details: S. cerevisiae deletion strains, growth OD
smiles,measurement,setting,value
CC(C)=CCC/C(C)=C/CC/C(C)=C/CC/C(C)=C/CC/C(C)=C/CC/C(C)=C/CC/C(C)=C/CC/C(C)=C/CC/C(C)=C/CO,normalized growth,"locus YAL021C, strain ccr4, stronger effect = lower value",0.988 (inactive)
same,normalized growth,"locus YAL026C, strain drs2, stronger effect = lower value",1 (inactive)
same,normalized growth,"locus YAL030W, strain snc1, stronger effect = lower value",0.993 (inactive)
same,normalized growth,"locus YBL061C, strain skt5, stronger effect = lower value",0.988 (inactive)
same,normalized growth,"locus YBR009C, strain hhf1, stronger effect = lower value",0.995 (inactive)
same,normalized growth,"locus YBR023C, strain chs3, stronger effect = lower value",1 (inactive)
same,normalized growth,"locus YBR171W, strain sec66, stronger effect = lower value",1 (inactive)
same,normalized growth,"locus YBR231C, strain swc5, stronger effect = lower value",0.986 (inactive)
same,normalized growth,"locus YBR279W, strain paf1, stronger effect = lower value",0.966 (inactive)
same,normalized growth,"locus YCL011C, strain gbp2, stronger effect = lower value",0.985 (inactive)
same,normalized growth,"locus YCL016C, strain dcc1, stronger effect = lower value",0.99 (inactive)
same,normalized growth,"locus YCL061C, strain MRC1, stronger effect = lower value",0.994 (inactive)
same,normalized growth,"locus YCL069W, strain vba3, stronger effect = lower value",0.99 (inactive)
same,normalized growth,"locus YCR088W, strain abp1, stronger effect = lower value",0.988 (inactive)
same,normalized growth,"locus YDL005C, strain med2, stronger effect = lower value",0.992 (inactive)
same,normalized growth,"locus YDL040C, strain nat1, stronger effect = lower value",0.992 (inactive)
same,normalized growth,"locus YDR001C, strain nth1, stronger effect = lower value",0.99 (inactive)
same,normalized growth,"locus YDR069C, strain doa4, stronger effect = lower value",1.01 (inactive)
same,normalized growth,"locus YDR137W, strain rgp1, stronger effect = lower value",1.01 (inactive)
same,normalized growth,"locus YDR159W, strain sac3, stronger effect = lower value",1.1 (inactive)
same,normalized growth,"locus YDR195W, strain ref2",0.997 (inactive)
same,normalized growth,"locus YDR297W, strain sur2, stronger effect = lower value",0.99 (inactive)
same,normalized growth,"locus YDR334W, strain swr1, stronger effect = lower value",1.01 (inactive)
same,normalized growth,"locus YDR335W, strain msn5, stronger effect = lower value",1 (inactive)
same,normalized growth,"locus YDR392W, strain spt3, stronger effect = lower value",1.11 (inactive)
same,normalized growth,"locus YEL003W, strain gim4, stronger effect = lower value",1 (inactive)
same,normalized growth,"locus YEL037C, strain rad23, stronger effect = lower value",1.02 (inactive)
same,normalized growth,"locus YEL061C, strain CIN8 (second series), stronger effect = lower value",0.998 (inactive)
same,normalized growth,"locus YER015W, strain faa2, stronger effect = lower value",0.995 (inactive)
same,normalized growth,"locus YER016W, strain bim1, stronger effect = lower value",0.991 (inactive)
same,normalized growth,"locus YER111C, strain swi4, stronger effect = lower value",0.996 (inactive)
same,normalized growth,"locus YER155C, strain BEM2 (second series), stronger effect = lower value",1.01 (inactive)
same,normalized growth,"locus YFR010W, strain ubp6, stronger effect = lower value",1.01 (inactive)
same,normalized growth,"locus YGL167C, strain pmr1, stronger effect = lower value",1 (inactive)
same,normalized growth,"locus YGL173C, strain kem1, stronger effect = lower value",0.998 (inactive)
same,normalized growth,"locus YGL227W, strain vid30, stronger effect = lower value",0.983 (inactive)
same,normalized growth,"locus YGL240W, strain doc1, stronger effect = lower value",1.03 (inactive)
same,normalized growth,"locus YGL253W, strain hxk2, stronger effect = lower value",0.983 (inactive)
same,normalized growth,"locus YHR013C, strain ard1, stronger effect = lower value",0.987 (inactive)
same,normalized growth,"locus YHR027C, strain rpn1, stronger effect = lower value",0.986 (inactive)
same,normalized growth,"locus YHR030C, strain SLT2, stronger effect = lower value",1.02 (inactive)
same,normalized growth,"locus YHR079C, strain IRE1, stronger effect = lower value",1.01 (inactive)
same,normalized growth,"locus YHR142W, strain chs7, stronger effect = lower value",0.983 (inactive)
same,normalized growth,"locus YJL092W, strain hpr5, stronger effect = lower value",1 (inactive)
same,normalized growth,"locus YJL095W, strain BCK1 (second series), stronger effect = lower value",0.992 (inactive)
same,normalized growth,"locus YJL095W, strain BCK1, stronger effect = lower value",1.01 (inactive)
same,normalized growth,"locus YJL115W, strain asf1, stronger effect = lower value",0.989 (inactive)
same,normalized growth,"locus YJL129C, strain trk1, stronger effect = lower value",0.961 (inactive)
same,normalized growth,"locus YJL154C, strain vps35, stronger effect = lower value",0.995 (inactive)
same,normalized growth,"locus YJL164C, strain tpk1, stronger effect = lower value",0.989 (inactive)
same,normalized growth,"locus YJL166W, strain qcr8, stronger effect = lower value",0.991 (inactive)
same,normalized growth,"locus YJL187C, strain SWE1, stronger effect = lower value",1 (inactive)
same,normalized growth,"locus YJR066W, strain TOR1, stronger effect = lower value",0.975 (inactive)
same,normalized growth,"locus YKL160W, strain elf1, stronger effect = lower value",0.996 (inactive)
same,normalized growth,"locus YKR026C, strain gcn3, stronger effect = lower value",1 (inactive)
same,normalized growth,"locus YKR091W, strain srl3, stronger effect = lower value",0.989 (inactive)
same,normalized growth,"locus YLL001W, strain dnm1, stronger effect = lower value",0.976 (inactive)
same,normalized growth,"locus YLL026W, stronger effect = lower value",0.995 (inactive)
same,normalized growth,"locus YLL041C, strain sdh2, stronger effect = lower value",0.996 (inactive)
same,normalized growth,"locus YLR027C, strain aat2, stronger effect = lower value",1.03 (inactive)
same,normalized growth,"locus YLR113W, strain HOG1, stronger effect = lower value",0.971 (inactive)
same,normalized growth,"locus YLR221C, strain rsa3, stronger effect = lower value",0.965 (inactive)
same,normalized growth,"locus YLR258W, strain gsy2, stronger effect = lower value",0.992 (inactive)
same,normalized growth,"locus YLR262C, strain YPT6 (second series), stronger effect = lower value",1.01 (inactive)
same,normalized growth,"locus YLR320W, strain mms22, stronger effect = lower value",0.992 (inactive)
same,normalized growth,"locus YLR342W, strain FKS1, stronger effect = lower value",0.993 (inactive)
same,normalized growth,"locus YLR357W, strain rsc2, stronger effect = lower value",1.12 (inactive)
same,normalized growth,"locus YLR370C, strain arc18, stronger effect = lower value",0.995 (inactive)
same,normalized growth,"locus YLR384C, strain iki3, stronger effect = lower value",0.994 (inactive)
same,normalized growth,"locus YML120C, strain ndi1, stronger effect = lower value",0.99 (inactive)
same,normalized growth,"locus YMR058W, strain fet3, stronger effect = lower value",1.05 (inactive)
same,normalized growth,"locus YMR125W, strain sto1, stronger effect = lower value",0.984 (inactive)
same,normalized growth,"locus YMR129W, stronger effect = lower value",0.99 (inactive)
same,normalized growth,"locus YMR205C, strain PFK2, stronger effect = lower value",0.982 (inactive)
same,normalized growth,"locus YMR231W, strain pep5, stronger effect = lower value",1 (inactive)
same,normalized growth,"locus YNL071W, strain lat1, stronger effect = lower value",0.992 (inactive)
same,normalized growth,"locus YNL183C, strain NPR1, stronger effect = lower value",0.943 (inactive)
same,normalized growth,"locus YNL209W, strain ssb2, stronger effect = lower value",0.991 (inactive)
same,normalized growth,"locus YNL248C, strain rpa49, stronger effect = lower value",1.16 [resistant] (active)
same,normalized growth,"locus YNL322C, strain KRE1 (second series), stronger effect = lower value",0.982 (inactive)
same,normalized growth,"locus YNR049C, strain mso1, stronger effect = lower value",1.02 (inactive)
same,normalized growth,"locus YOR001W, strain rrp6, stronger effect = lower value",1.03 (inactive)
same,normalized growth,"locus YOR070C, strain gyp1, stronger effect = lower value",0.986 (inactive)
same,normalized growth,"locus YOR080W, strain dia2, stronger effect = lower value",1 (inactive)
same,normalized growth,"locus YOR083W, strain WHI5, stronger effect = lower value",0.977 (inactive)
same,normalized growth,"locus YOR106W, strain vam3, stronger effect = lower value",0.969 (inactive)
same,normalized growth,"locus YOR231W, strain MKK1, stronger effect = lower value",1 (inactive)
same,normalized growth,"locus YOR265W, strain rbl2, stronger effect = lower value",1.01 (inactive)
same,normalized growth,"locus YOR270C, strain vph1, stronger effect = lower value",1.12 (inactive)
same,normalized growth,"locus YOR290C, strain snf2, stronger effect = lower value",1.08 (inactive)
same,normalized growth,"locus YPL051W, strain arl3, stronger effect = lower value",1.02 (inactive)
same,normalized growth,"locus YPL078C, strain atp4, stronger effect = lower value",0.996 (inactive)
same,normalized growth,"locus YPL106C, strain sse1, stronger effect = lower value",1 (inactive)
same,normalized growth,"locus YPL240C, strain hsp82, stronger effect = lower value",1 (inactive)
same,normalized growth,"locus YPL256C, strain CLN2, stronger effect = lower value",1.01 (inactive)
